From PubChem BioAssay AID1159580 (chemical genetic matrix, 2015)
“And” between values parts separate entries of the source, which are not always exact repeats. Equal values may be shown once. Hit rate of the full screen: of about 5,500 compounds, about 2,000 (36%) were called active. Roughly 18% stayed inconclusive and do not appear here. Rule as the data show it: active = normalized growth mostly below about 0.91 (no sharp cut-off); inconclusive = no clear call, values can overlap the other calls; inactive = mostly above about 0.92. The list shows a part of the results.

Assay: chemical genetic growth profiling, strain panel (AID 1159580);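 also: tested at 20 µM; growth read once vehicle control cultures reached saturation at 30 °C; 1 = growth at the plate median or of vehicle wells; lower values mean less growth of the strain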
Conditions: growth OD

Measured: normalized growth

CSCCC(N)C(=O)NC(CC(C)C)C(=O)NC(Cc1ccccc1)C(=O)O (configuration not stated)
inactive: S. cerevisiae deletion strains, locus YAL013W, strain DEP1, hits give low values 1.01 | S. cerevisiae deletion strains, locus YBR021W, strain FUR4, hits give low values 1.02 | S. cerevisiae deletion strains, locus YBR229C, strain ROT2, hits give low values 1.01 | S. cerevisiae deletion strains, locus YCL029C, strain bik1, hits give low values 0.987 | S. cerevisiae deletion strains, locus YDL035C, strain GPR1, hits give low values 1.02 | S. cerevisiae deletion strains, locus YDL074C, strain BRE1, hits give low values 1.05 | S. cerevisiae deletion strains, locus YDL101C, strain DUN1, hits give low values 1.02 | S. cerevisiae deletion strains, locus YDL134C, strain PPH21, hits give low values 1.02 | S. cerevisiae deletion strains, locus YDL185W, strain tfp1, hits give low values 1 | S. cerevisiae deletion strains, locus YDL192W, strain arf1, hits give low values 1 | S. cerevisiae deletion strains, locus YDR101C, strain arx1, hits give low values 0.994 | S. cerevisiae deletion strains, locus YDR150W, strain NUM1, hits give low values 1.02 | S. cerevisiae deletion strains, locus YDR162C, strain NBP2, hits give low values 1.02 | S. cerevisiae deletion strains, locus YDR318W, strain mcm21, hits give low values 0.978 | S. cerevisiae deletion strains, locus YDR388W, hits give low values 0.995 | S. cerevisiae deletion strains, locus YDR502C, strain sam2, hits give low values 1.01 | S. cerevisiae deletion strains, locus YEL061C, strain CIN8, hits give low values 1.01 | S. cerevisiae deletion strains, locus YER110C, hits give low values 0.994 | S. cerevisiae deletion strains, locus YER155C, strain BEM2, hits give low values 1.01 | S. cerevisiae deletion strains, locus YER167W, strain BCK2, hits give low values 1.02 | S. cerevisiae deletion strains, locus YGL078C, strain dbp3, hits give low values 0.987 | S. cerevisiae deletion strains, locus YGL086W, strain mad1, hits give low values 0.999 | S. cerevisiae deletion strains, locus YGL248W, strain PDE1, hits give low values 1.02 | S. cerevisiae deletion strains, locus YGR078C, strain PAC10, hits give low values 1.03 | S. cerevisiae deletion strains, locus YGR135W, strain pre9, hits give low values 1 | S. cerevisiae deletion strains, locus YGR229C, strain SMI1, hits give low values 1.04 | S. cerevisiae deletion strains, locus YGR252W, strain gcn5, hits give low values 0.956 | S. cerevisiae deletion strains, locus YHR030C, strain SLT2, hits give low values 1 and 1.02 | S. cerevisiae deletion strains, locus YHR079C, strain IRE1 (second series), hits give low values 0.988 | S. cerevisiae deletion strains, locus YHR079C, strain IRE1, hits give low values 1.01 | S. cerevisiae deletion strains, locus YHR094C, strain hxt1, hits give low values 0.996 | S. cerevisiae deletion strains, locus YHR129C, strain ARP1, hits give low values 1.01 | S. cerevisiae deletion strains, locus YHR200W, strain rpn10, hits give low values 0.995 | S. cerevisiae deletion strains, locus YIL066C, strain RNR3, hits give low values 1.01 | S. cerevisiae deletion strains, locus YIL073C, strain SPO22, hits give low values 1 | S. cerevisiae deletion strains, locus YIL125W, strain kgd1, hits give low values 1 | S. cerevisiae deletion strains, locus YIR030C, strain dcg1, hits give low values 0.998 | S. cerevisiae deletion strains, locus YJL095W, strain BCK1, hits give low values 1.04 and 0.991 | S. cerevisiae deletion strains, locus YJL134W, strain LCB3, hits give low values 1.01 | S. cerevisiae deletion strains, locus YJL168C, strain set2, hits give low values 0.998 | S. cerevisiae deletion strains, locus YJL187C, strain SWE1 (second series), hits give low values 1.02 | S. cerevisiae deletion strains, locus YJR043C, strain POL32, hits give low values 1 | S. cerevisiae deletion strains, locus YJR066W, strain TOR1, hits give low values 0.934 | S. cerevisiae deletion strains, locus YJR075W, strain HOC1, hits give low values 1.02 | S. cerevisiae deletion strains, locus YKL009W, strain mrt4, hits give low values 0.993 | S. cerevisiae deletion strains, locus YKL068W, hits give low values 0.987 | S. cerevisiae deletion strains, locus YKL085W, strain MDH1 (second series), hits give low values 1 | S. cerevisiae deletion strains, locus YKL085W, strain MDH1, hits give low values 1 | S. cerevisiae deletion strains, locus YKL190W, strain CNB1, hits give low values 1.01 | S. cerevisiae deletion strains, locus YKR001C, strain vps1, hits give low values 0.995 | S. cerevisiae deletion strains, locus YLR039C, strain RIC1, hits give low values 1.07 | S. cerevisiae deletion strains, locus YLR058C, strain SHM2, hits give low values 1.01 | S. cerevisiae deletion strains, locus YLR102C, strain apc9, hits give low values 0.994 | S. cerevisiae deletion strains, locus YLR113W, strain HOG1, hits give low values 0.988 | S. cerevisiae deletion strains, locus YLR262C, strain YPT6, hits give low values 1.04 | S. cerevisiae deletion strains, locus YLR268W, strain sec22, hits give low values 1.01 | S. cerevisiae deletion strains, locus YLR330W, strain CHS5, hits give low values 1.01 | S. cerevisiae deletion strains, locus YLR342W, strain FKS1 (second series), hits give low values 1.01 | S. cerevisiae deletion strains, locus YLR371W, strain rom2, hits give low values 1 | S. cerevisiae deletion strains, locus YLR418C, strain cdc73, hits give low values 1 | S. cerevisiae deletion strains, locus YML016C, strain PPZ1, hits give low values 1.01 | S. cerevisiae deletion strains, locus YML032C, strain rad52, hits give low values 0.989 | S. cerevisiae deletion strains, locus YML124C, strain tub3, hits give low values 0.995 | S. cerevisiae deletion strains, locus YMR078C, strain ctf18, hits give low values 0.987 | S. cerevisiae deletion strains, locus YMR223W, strain ubp8, hits give low values 0.995 | S. cerevisiae deletion strains, locus YMR263W, strain SAP30, hits give low values 1.03 | S. cerevisiae deletion strains, locus YMR307W, strain GAS1, hits give low values 0.996 | S. cerevisiae deletion strains, locus YNL067W, strain RPL9B, hits give low values 1.03 | S. cerevisiae deletion strains, locus YNL128W, strain TEP1, hits give low values 1.03 | S. cerevisiae deletion strains, locus YNL153C, strain GIM3, hits give low values 1.02 | S. cerevisiae deletion strains, locus YNL183C, strain NPR1, hits give low values 0.928 | S. cerevisiae deletion strains, locus YNL233W, strain BNI4, hits give low values 1.02 | S. cerevisiae deletion strains, locus YNL250W, strain rad50, hits give low values 1 | S. cerevisiae deletion strains, locus YNL271C, strain bni1, hits give low values 0.994 | S. cerevisiae deletion strains, locus YNL298W, strain CLA4, hits give low values 1 | S. cerevisiae deletion strains, locus YNL307C, strain MCK1, hits give low values 0.98 | S. cerevisiae deletion strains, locus YNL322C, strain KRE1, hits give low values 1.01 | S. cerevisiae deletion strains, locus YNR052C, strain pop2, hits give low values 0.996 | S. cerevisiae deletion strains, locus YOL006C, strain TOP1, hits give low values 1.11 | S. cerevisiae deletion strains, locus YOL012C, strain htz1 0.734 | S. cerevisiae deletion strains, locus YOL147C, strain pex11, hits give low values 0.996 | S. cerevisiae deletion strains, locus YOR061W, strain CKA2, hits give low values 1.02 | S. cerevisiae deletion strains, locus YOR069W, strain VPS5, hits give low values 1.01 | S. cerevisiae deletion strains, locus YOR136W, strain idh2, hits give low values 0.989 | S. cerevisiae deletion strains, locus YOR144C, strain elg1, hits give low values 0.998 | S. cerevisiae deletion strains, locus YOR184W, strain ser1, hits give low values 0.989 | S. cerevisiae deletion strains, locus YOR231W, strain MKK1, hits give low values 1 | S. cerevisiae deletion strains, locus YOR316C, strain cot1, hits give low values 0.998 | S. cerevisiae deletion strains, locus YPL055C, strain LGE1, hits give low values 1.06 | S. cerevisiae deletion strains, locus YPL241C, strain CIN2, hits give low values 1.01 | S. cerevisiae deletion strains, locus YPL256C, strain CLN2, hits give low values 1.01 | S. cerevisiae deletion strains, locus YPR119W, strain clb2, hits give low values 0.985 | S. cerevisiae deletion strains, locus YPR141C, strain kar3, hits give low values 0.993 | S. cerevisiae deletion strains, locus YPR163C, strain tif3, hits give low values 0.989 | S. cerevisiae deletion strains, locus YPR167C, strain met16, hits give low values 0.993 | S. cerevisiae deletion strains, strain wtn01, hits give low values 1.01 | S. cerevisiae strains, strain wild type, hits give low values 1.01
